Screening results deposited in PubChem by National Center for Advancing Translational Sciences (NCATS).
HepG2 viability – kills HepG2 cells in TGF-b inhibitor counter-screen | HepG2 CAGA-GFP viability, ATP luminescence, 18 h | Potency, µM (series often up to 46.1 µM), usual class: cytotoxic | 410,000 compounds, 0.76% hits | AID 588856
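HepG2 CAGA-GFP cells (1000/well, DMEM with 1% FBS) received compound, then TGF-beta at 500 pg/mL final, and were incubated 18 hours at 37 degrees C. Viability was read by CellTiter-Glo luminescence. Media-only wells were set as complete cell-killing and DMSO as no toxicity.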
DRD3 agonist – D3 dopamine receptor (human) agonism; D3R DiscoveRx beta-arrestin cells, luminescence, 90 min; max activation, %; 410,000 compounds, 0.58% hits; AID 652048; in the data active = max activation above about 30%
Target sequence (P35462 whole entry, looked up): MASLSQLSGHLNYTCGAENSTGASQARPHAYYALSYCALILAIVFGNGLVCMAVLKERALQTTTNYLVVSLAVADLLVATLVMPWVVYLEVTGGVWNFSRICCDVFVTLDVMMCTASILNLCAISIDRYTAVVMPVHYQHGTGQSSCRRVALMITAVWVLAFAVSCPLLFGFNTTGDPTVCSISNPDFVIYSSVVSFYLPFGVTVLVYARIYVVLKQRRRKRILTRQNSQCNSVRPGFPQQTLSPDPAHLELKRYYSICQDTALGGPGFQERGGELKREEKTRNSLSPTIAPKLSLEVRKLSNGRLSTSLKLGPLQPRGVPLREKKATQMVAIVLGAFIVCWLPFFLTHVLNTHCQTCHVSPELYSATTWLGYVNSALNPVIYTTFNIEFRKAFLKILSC
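Cells at 1500/well, incubated overnight, then treated with pinned compounds (dopamine as control) for 90 min at 37 degrees C. DiscoveRx reagent added for 30 - 60 minutes at room temperature; luminescence read.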
TGFb inhibitor – inhibitors of TGF-b signaling. AID 588855. Potency, µM (doses to about 46.1 µM), usual class: inhibitors. HepG2 CAGA-GFP TGF-b/SMAD3 reporter, GFP fluorescence, 18 h; TGF-beta stimulated, 500 pg/mL final. 410,000 compounds, 1.2% hits; also: nearly all actives have a fitted effect of over 65% in size
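Read-out: total well GFP (ex488/em500-530) summed from mean per-cell fluorescence. Cells: HEPG2 CAGA-GFP, 1% FBS DMEM, 18 h at 37 degrees C with 500 pg/mL final TGF-beta. Unstimulated wells served as the full-inhibition control; stimulated DMSO wells = 0%.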
D3 antag – antagonists of human D3 dopamine receptor; P35462; D3R cells, DiscoveRx beta-arrestin luminescence, antagonist mode; stronger effect = lower value; 360,000 compounds, 2.5% hits; max response, negative = inhibition, %; in the data active = max response below about -50%; inconclusive = no clear call, values can overlap the other calls
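Cells expressing the human receptor were seeded at 1500 cells/well, incubated overnight at 37 degrees C in 5% CO2, then exposed to library compounds with dopamine controls for 90 minutes at 37 degrees C before luminescent detection.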
ATXN2 expr inh – reduces ATXN2 reporter expression in HEK-293 cells | Potency, µM (doses to about 57 µM), usual class: inhibitors | HEK-293 ATXN2-luciferase reporter, luminescence, 24 h | 360,000 compounds, 0.72% hits; also: nearly all actives have a fitted effect of over 55% in size
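ATXN2-luciferase reporter cells (luciferase flanked by upstream and downstream ATXN2 gene portions) were treated 24 h at 37 °C with compounds at up to 57 uM. SteadyGlo luminescence gave expression; GF-AFC fluorescence gave viability.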
ATXN viability – cell viability loss in ATXN counter-screen | S2 cells (HEK-293 line with an ATXN2-luciferase reporter) viability, CellTiter-Fluor protease fluorescence, 24 h | Potency, µM (doses to about 56.7 µM), usual class: cytotoxic | 400,000 compounds, 0.49% hits | AID 651635; also: nearly all actives have a fitted effect of over 40% in size
Numbers stand for hits; – = inactive; ? = inconclusive; · = not tested or not shown; ! = not confirmed by another sample; [ ] = another dose, or the depositor's remark. The list is not random: actives were taken first. Their share in the collection is about 4.8%. Unless noted, calls follow the shape of the dose curve; as a rule, active = well fitted curve in the direction sought with a large enough effect; inconclusive = small, poorly fitted or top-dose-only effect, or another doubt; inactive = no such curve, though single readings can be large; an effect the other way counts as inactive or inconclusive.

SMILES	HepG2 viability	DRD3 agonist	TGFb inhibitor	D3 antag	ATXN2 expr inh	ATXN viability
COc1ccc2cc(CN(CCCN3CCOCC3)Cc3nnnn3C3CCCCC3)c(=O)[nH]c2c1	–	–	–	-50	–	–
C=CC(=O)N1c2ccccc2Sc2ccc(NC(=O)OCC)cc21	–	–	15.8µM	?	?	?
CC(C)C[C@H](NC(=O)c1nc[nH]c1C(=O)NCc1ccccc1)C(=O)OC(C)(C)C	–	–	11µM	?	?	?
COc1ccc(C2CC(=O)N(Cc3cccc(C)c3)c3c2c(C)nn3-c2nc(C)cc(C)n2)c(OC)c1 (stereo not given)	–	–	–	·	–	–
OC(CNCCc1ccc(Cl)cc1)COc1cc(Cl)ccc1Cl (stereo not given)	–	–	16µM	–	?	?
CC1CCc2nn(CC(=O)NCCCN3CCCC3=O)cc2C1 (stereo not given)	–	–	–	–	–	–
CC[C@@H](C(=O)O)[C@@H]1O[C@@H]([C@@H](C)[C@H](O)[C@H](C)C(=O)[C@H](CC)[C@H]2O[C@]3(C=C[C@@H](O)[C@]4(CC[C@@](C)([C@H]5CC[C@](O)(CC)[C@H](C)O5)O4)O3)[C@H](C)C[C@@H]2C)[C@@H](C)C[C@@H]1C	·	54	·	·	·	·
CC1CCC(NC(=O)CN2CCC(n3nnc4cc(F)ccc43)CC2)CC1 (stereo not given)	–	–	–	-67.1	–	–
COc1ccc(C(CCNCc2ccccc2)c2ccc(F)cc2)cc1 (stereo not given)	–	–	17.8µM	–	–	–
OC(COc1ccccc1)CN1CCN(c2ccccc2)CC1 (stereo not given)	–	–	–	-70.9	–	–
Cc1ccc(C2C3CN(C(C)C)CC=C3C(C#N)=C(N)C2(C#N)C#N)cc1 (stereo not given)	–	–	–	-86.1	–	–
COc1ccc(C2NCCc3sccc32)cc1 (stereo not given)	–	73	–	–	–[11.3 µM]	–
COc1ccc(CN2CCCC(n3cc(C(=O)N4CCCCC4)nn3)C2)c(OC)c1C (stereo not given)	·	·	·	·	·	–
COc1ccc(CN2CCc3nnc(CCc4ccccc4)n3CC2)c(OC)c1C	·	·	·	·	·	–
O=C(c1ccco1)N1CCN(Cc2cccnc2)CC1	–	–	–	–	–	–
CN1CCC(Oc2ccc(Sc3ccccc3)cc2)CC1	–	–	–	–	–	?
COc1ccc(CC2(CO)CCN(CC3=Cc4cc(Cl)ccc4OC3)CC2)cc1	–	–	?	-75.4	?	?
Cc1ccc(C2N3CC4(C)CN2CC(c2ccccc2)(C3)C4=O)cc1 (stereo not given)	–	–	?	·	–	–
CC(=O)/C(N=Nc1cccc(C(F)(F)F)c1)=C(\C)O	–	–	–	–	–	–
O=C(NC1CCCC1)C1CCCN(S(=O)(=O)c2cnc[nH]2)C1 (stereo not given)	–	–	–	–	–	–
Cc1ccc(Nc2cc(C)nc(NCc3ccccc3)n2)cc1	–	–	?	–	·	–
O=[N+]([O-])c1ccccc1S(=O)(=O)N1CCN(C2CCCC2)CC1	–	–	–	-59	–	–
CCOC(=O)[C@]12CCCC=C1N(Cc1ccc3c(c1)OCO3)C(=O)[C@H](CC(=O)NCCCCc1ccccc1)C2	·	–	·	-51	?	?
CC(=O)Oc1cc(C)c(OC(C)=O)c2ccccc12	·	–	·	·	·	·
Cc1ccc2nc(NC(=O)CSCC(=O)OCC(=O)c3ccc(Br)cc3)sc2c1	–	–	–	–	5.62µM	–
SMILES	HepG2 viability	DRD3 agonist	TGFb inhibitor	D3 antag	ATXN2 expr inh	ATXN viability
COc1cc(NC(=O)[C@@H]2CCCN(S(=O)(=O)c3cccc4cccnc34)C2)cc(OC)c1OC	–	43.1	–	–	–	?
O=C(/C(=C\c1ccccc1)c1nc2ccccc2[nH]1)c1ccc(Cl)cc1	–	–	?	-71	?	·
COc1ccc(NC(=O)NNC(=O)COc2ccc(Cl)cc2C)cc1OC	–	–	–	–	–	–
Cn1cnc(S(=O)(=O)N2CCCC(C(=O)NCc3ccccc3)C2)c1 (stereo not given)	–	–	–	·	·	·
CCc1ccc(-c2cc(C)no2)cc1S(=O)(=O)Nc1ccc(Cl)cn1	–	–	–	–	–	–
C(=C\c1ccccc1)/CN1CCN(C(CCc2ccccc2)c2nnnn2-c2ccc3c(c2)OCCO3)CC1 (stereo not given)	–	–	?	-110	–	–
CCN1CCOC(CC(=O)Nc2ccc([N+](=O)[O-])cc2)C1=O (stereo not given)	20µM	–	–	–	–	–
Cc1ccc(NC(=O)CS(=O)CC(=O)N(CC(=O)NC(C)(C)C)c2cccc(C)c2C)cc1 (stereo not given)	–	32	–	–	–	–
Cc1ccc2nc(Cl)c(C3CC(c4cccs4)=NN3C(=O)CCCC(=O)O)cc2c1 (stereo not given)	–	31.5	–	–	–	–
O=C(N/N=C/c1ccc([N+](=O)[O-])o1)c1cc2ccccc2o1	–	–	6.3µM	–	·	·
Cc1cc(S(=O)(=O)Nc2ccc(-c3ccc(N4CCCCCC4)nn3)cc2)c(C)cc1Cl	–	–	–	·	–	?
CCOC(=O)C1CCN(Cc2cc(=O)oc3cc(C)c(Cl)cc23)CC1	–	36	–	–	–	–
CCCCn1c(=O)nc2n(-c3ccc(Br)cc3)c3ccccc3cc-2c1=O	–	–	–	·	–	–
COc1ccc(-c2nnc(SCC(=O)Nc3ccc(Cl)cc3)n2C)cc1	–	–	–	-57	–	–
C[N+]1(CC(=O)c2ccc(O)c(O)c2)CCOCC1	–	·	–	·	·	·
NC(N)=Nc1nc(CSCCC(N)=NS(N)(=O)=O)cs1	·	·	·	·	–	·
Cn1c(=O)c2c(nc(CN3CCN(C(=O)c4ccco4)CC3)n2Cc2ccccc2)n(C)c1=O	–	–	–	–	–	–
O=C(Nc1nc2ccccc2n1CCN1CCCC1)C1CCCCC1	–	–	–	-81.6	–	–
CCN(c1ccccc1)c1nnc(NC(=O)Nc2ccc(Br)cc2F)s1	–	–	–	·	·	·
CCc1ccc(Oc2c(C(F)(F)F)oc3c(CN4CCC(C)CC4)c(O)ccc3c2=O)cc1	–	–	–	·	–	–
Cc1ccc(SCCOCCN2CCc3ccccc3C2)cc1	–	–	–	-104.8	·	–
CC1CC(=O)c2c(cc3c(-c4c(O)cc(O)c5c(O)c6c(cc45)OC(C)CC6=O)c(O)cc(O)c3c2O)O1 (stereo not given)	–	–	?	–	20µM	–
COc1ccc(/C=C/C(=O)NC(=S)Nc2ccc(S(=O)(=O)Nc3cc(OC)ncn3)cc2)cc1	–	–	–	–	–	–
O=C1/C(=C/c2ccncc2)CCC/C1=C\c1ccncc1	12.6µM	–	3.16µM	-60.5	14.1µM	?
O=C(O)c1ccccn1	–	–	–	–	–	–
CCC(=O)Nc1nc2ccccc2n1CCN1CCOCC1	–	–	–	–	–	?
CCCNS(=O)(=O)c1ccc(OCC(=O)OC)cc1	–	–	–	–	–	–
